# Data as given in PubChem BioAssay AID1224865 (Sanford-Burnham Center for Chemical Genomics, 2016).
# About 1,100 (0.31%) of roughly 360,000 compounds were called active. This is one part of a sample in which actives are shown more often than they occur. Unmarked numbers belong to inactive results. No stated cut-off is given here; in the data, active means activity change above about 30% (passing the limit was not always enough); inactive means the rest.
# Target: Hepatocyte nuclear factor 4-alpha (Homo sapiens) (UniProt P41235)
# Sequence (P41235 whole entry, looked up): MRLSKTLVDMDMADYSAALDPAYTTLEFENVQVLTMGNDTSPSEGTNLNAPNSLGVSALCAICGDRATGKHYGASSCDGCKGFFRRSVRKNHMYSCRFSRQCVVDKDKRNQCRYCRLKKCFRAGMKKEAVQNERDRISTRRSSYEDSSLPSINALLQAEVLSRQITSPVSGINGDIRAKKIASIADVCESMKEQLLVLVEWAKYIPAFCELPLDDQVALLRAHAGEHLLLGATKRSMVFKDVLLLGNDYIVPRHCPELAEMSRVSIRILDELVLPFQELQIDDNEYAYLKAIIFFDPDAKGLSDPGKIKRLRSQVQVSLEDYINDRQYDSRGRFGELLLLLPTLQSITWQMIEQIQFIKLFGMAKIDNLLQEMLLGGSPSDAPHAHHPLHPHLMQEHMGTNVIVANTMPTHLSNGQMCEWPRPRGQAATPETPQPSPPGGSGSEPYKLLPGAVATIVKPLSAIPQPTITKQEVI
# Test: change in binding of human HNF4A to DNA, primary screen, biochemical, fluorescence polarization, FITC-DNA (AID 1224865)
# Conditions: 1 h, at 10 µM, active compounds read high
row,Compound,activity change
1,COc1ccc(-c2nn(CCC#N)cc2C(=O)Nc2ccc(C(C)=O)cc2)cc1,2.38%
2,CC1CC=CCC12C(=O)NC(=S)NC2=O (stereo not given),-0.2%
3,O=C(CCN1CCCCC1)NCC(=O)Nc1ccc(Br)cc1C(=O)c1ccccc1,53% (active)
4,CN1CCN(C(=S)SCC(=O)Nc2ccc(Cl)cc2C(=O)c2ccccc2)CC1,-2.35%
5,C=Cn1ccnc1P(=S)(c1cc(N(CC)CC)ns1)c1nccn1C=C,-0.17%
6,CCOCCc1c(O)[nH]c(=S)[nH]c1=O,-0.41%
7,O=C(CN1CCCCC1)Nc1ccc(Br)cc1C(=O)c1ccccc1Cl,-1.1%
8,CCN(CC)c1ccc([N+](=O)[O-])c2cccnc12,4.4%
9,O=C1N=c2ccccc2=C/C1=C\c1c(O)[nH]c(=S)[nH]c1=O,4.26%
10,COc1ccccc1N=Nc1c(O)[nH]c(=S)[nH]c1=O,68.8% (active)
